Paper PMC4336329 (PLoS ONE, 2015)
Hit rate of the full screen: of about 310,000 compounds, about 14,000 (4.5%) showed an effect of 50% or more. Effects have a minus sign here. The sample as a whole holds a higher share of strong results than the screen did.

Biological target: human ether-à-go-go-related gene (hERG) potassium channel (human, UniProt Q12809)
Assay: primary screen, population patch clamp on CHO cells stably expressing hERG; higher = less effect of the substance
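Also: peak tail current of the secondary pulse compared with the same well before compound.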

human ether-à-go-go-related gene (hERG) potassium channel, sequence (Q12809 whole entry, looked up): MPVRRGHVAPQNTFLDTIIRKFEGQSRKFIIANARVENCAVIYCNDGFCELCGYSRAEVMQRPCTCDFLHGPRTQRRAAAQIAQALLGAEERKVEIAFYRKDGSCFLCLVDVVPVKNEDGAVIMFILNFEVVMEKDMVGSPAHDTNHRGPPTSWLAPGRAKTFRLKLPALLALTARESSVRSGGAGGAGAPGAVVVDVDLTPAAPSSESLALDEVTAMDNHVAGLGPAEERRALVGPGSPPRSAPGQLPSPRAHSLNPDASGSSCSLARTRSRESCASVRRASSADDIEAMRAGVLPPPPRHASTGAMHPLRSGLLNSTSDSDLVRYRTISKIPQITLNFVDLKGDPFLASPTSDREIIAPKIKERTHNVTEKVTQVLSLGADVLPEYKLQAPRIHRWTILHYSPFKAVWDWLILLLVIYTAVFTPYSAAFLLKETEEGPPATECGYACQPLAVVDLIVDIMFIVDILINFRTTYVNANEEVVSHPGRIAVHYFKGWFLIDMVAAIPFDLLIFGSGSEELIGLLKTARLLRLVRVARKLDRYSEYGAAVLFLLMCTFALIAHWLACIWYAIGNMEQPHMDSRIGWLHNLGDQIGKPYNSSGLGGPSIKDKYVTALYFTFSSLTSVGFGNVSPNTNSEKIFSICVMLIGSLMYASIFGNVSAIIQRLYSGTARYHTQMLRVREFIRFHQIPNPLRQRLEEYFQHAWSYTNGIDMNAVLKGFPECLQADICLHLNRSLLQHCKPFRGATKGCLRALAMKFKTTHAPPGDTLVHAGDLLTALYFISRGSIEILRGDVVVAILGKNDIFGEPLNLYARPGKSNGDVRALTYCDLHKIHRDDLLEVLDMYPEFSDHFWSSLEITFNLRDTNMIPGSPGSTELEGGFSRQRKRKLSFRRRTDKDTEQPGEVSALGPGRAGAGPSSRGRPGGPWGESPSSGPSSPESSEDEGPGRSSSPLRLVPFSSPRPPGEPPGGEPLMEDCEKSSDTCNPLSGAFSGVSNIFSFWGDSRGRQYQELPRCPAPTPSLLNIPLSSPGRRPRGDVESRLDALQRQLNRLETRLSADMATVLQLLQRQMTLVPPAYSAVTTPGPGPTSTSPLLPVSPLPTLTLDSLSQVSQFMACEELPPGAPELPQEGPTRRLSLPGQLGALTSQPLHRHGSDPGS

Compound | hERG current change (%, negative = inhibition) at 10uM [%]
CN(c1ccccc1)S(=O)(=O)c1cc(C(=O)NCCCn2ccnc2)ccc1Cl | -60.3
CCOC(=O)CN1C(=O)/C(=C2\SC(=S)N(NC(=O)c3cccnc3)C2=O)c2ccccc21 | 11.5
NS(=O)(=O)c1ccc(NC(=O)c2c(Cl)cccc2Cl)cc1 | 9.38
Cc1ccc(N(CC(=O)NCCSc2nc3ccccc3s2)S(=O)(=O)c2ccccc2)c(C)c1 | -42.1
CN(CCOc1ccccc1)C(=O)c1cc(S(=O)(=O)N2CCOCC2)ccc1Cl | -48.4
CN(C)CCN(C(=O)c1cccc2ccccc12)c1nc2cc3c(cc2s1)OCO3.Cl | -22.3
Cc1ccc2nsnc2c1NC(=O)c1ccc([N+](=O)[O-])o1 | 13.1
Cc1ccc(CNC(=O)CN2CCN(c3ccc(F)cc3)CC2)cc1 | -50.8
COc1ccc(Nc2nc(C)cc(C)n2)cc1Cl.Cl | 0.588
COc1ccccc1C(CNC(=O)CSc1ccc2ccccc2c1)N(C)C (centres unmarked) | -34.9
CCCCCn1c(SCCOCC)nc2c1c(=O)[nH]c(=O)n2C | -46.8
Cc1nnc(SCC(=O)NC2CC2)n1CCc1ccccc1 | 13
Cc1cccc(C(=O)Oc2ccccc2C(=O)N2CCOCC2)c1 | -8.06
CCC(CO)[n+]1c(C)cc(/C=C2\Sc3ccccc3N2Cc2ccccc2)cc1C.[Br-] (centres unmarked) | -75.6
Cc1ccc(C(=O)N/C(=C\C=C\c2ccccc2)C(=O)NCc2ccco2)cc1 | -50.3
O=C(c1cccc(NS(=O)(=O)c2cccc([N+](=O)[O-])c2)c1)N1CCOCC1 | 24.3
O=C(N/N=C\c1ccc(Br)cc1)c1ccc(Cn2cccn2)o1 | -34.1
O=[N+]([O-])c1ccc(Sc2ccccn2)nc1 | 10.8
CC(O)(C#CCN1CCCCC1)c1ccccc1 (centres unmarked) | 1.9
CCN1CCCC1CNc1ncnc2c1[nH]c1ccc(Cl)cc12 (centres unmarked) | -77.1
COc1ccc(C(=O)NCCNc2nc3ccc(C)cc3cc2C#N)cc1 | 4.99
Cc1ccccc1-n1c(Cn2c(=O)sc3ccccc32)nnc1SCC(=O)NCC1CCCO1 (centres unmarked) | -2.85
COc1ccc(Br)cc1/C=N/NC(=O)C(c1ccncc1)N1CCOCC1 (centres unmarked) | 7.87

Compound | hERG current change (%, negative = inhibition) at 10uM [%]
CC1CCCN(S(=O)(=O)c2cc3c4c(c2)CCN4C(=O)CC3)C1 (centres unmarked) | -6.07
CC1(C)Cc2c(cnn2-c2cccc(F)c2)C(NC(=O)CCc2cnccn2)C1 (centres unmarked) | -28.4
CC(=O)Nc1ccc(CN2CCc3c([nH]c4ccccc34)C2c2ccccn2)cc1 (centres unmarked) | -38.5
CC(C)N(Cc1nnc(-c2ccc(Cl)cc2)o1)C(=O)c1cc2ccccc2o1 | -40.1
O=C(CSc1ncn[nH]1)Nc1ccc(S(=O)(=O)N2CCCC2)cc1 | 14.5
COc1ccc(CCN(C)C(=O)C2CCN(Cc3ccc(C)cc3)CC2)cc1OC.O=C(O)C(=O)O | -60.8
COc1cccc(CC2(CO)CCN(CC3=CC[C@H]4C[C@@H]3C4(C)C)CC2)c1 | -44.2
O=C(NCCN1CCOCC1)c1ccc(CSCc2cccc(Cl)c2)o1 | -43.7
O=C(NCCCN1CCN(c2ccc(F)cc2)CC1)c1cccc(N2CCCC2=O)c1 | -48.5
COc1ccc(-c2nc3ccc(C)cn3c2NCc2ccc3c(c2)OCO3)cc1 | -34.1
CCCN1CCN(CCCNC(=O)c2cc3c(=O)[nH]c4ccc(C)cc4c3s2)CC1 | -29.5
O=C(O)CCN1CCc2ccccc2C1c1ccncc1 (centres unmarked) | 13.2
CCOC(=O)c1cc2c(=O)n3cccc(C)c3nc2n(CCCOC)c1=NC(=O)c1cccnc1 | -78.6
COc1ccc(OC)c(CC(=O)O)c1 | 10.8
Cc1cc(=O)oc2cc(OC(C)C(=O)NC3CCCC3)ccc12 (centres unmarked) | -33.4
Cc1c(-c2ccccc2)c(=O)oc2ccc(O)cc12 | 13.8
O=C(N/C(=C\c1ccc([N+](=O)[O-])cc1)C(=O)N1CCCCC1)c1ccc(Br)o1 | -72
CN(C)CCOCCOc1ccc(Cl)cc1Br.O=C(O)C(=O)O | -42.6
CCn1cc(CN2CCCC(C(=O)Nc3ccc(-c4nc5ccccc5[nH]4)cc3)C2)c(C)n1 (centres unmarked) | -21
CCCCSc1nnc(-c2ccccc2)c2ccccc12 | -37.3
COC(=O)CN1C(=O)[C@H]2[C@@H](c3ccc(C)o3)N3C(=O)CN(Cc4ccccn4)C(=O)[C@@]3(Cc3ccccc3)[C@H]2C1=O | 21.5
Cl.O=C(NCCCn1ccnc1)c1ccc(F)cc1 | -2.81
Fc1ccc(NCc2ccccc2F)cc1Cl | -139

Compound | hERG current change (%, negative = inhibition) at 10uM [%]
COc1ccc(N2CCN(S(=O)(=O)CCNC(=O)c3ccc(Br)o3)CC2)cc1 | 10.6
CN1C(=O)c2ccccc2Sc2ccc(NC(=O)NC3CC3)cc21 | -11
O=C(Nc1cccc(NC(=O)C2CC2)n1)C1CC1 | -6.67
CN(CCC#N)C(=O)CSc1nc2scc(-c3ccccc3)c2c(=O)[nH]1 | -12.6
Cc1ncc(CN2CCN(Cc3ccccc3)C(CCO)C2)s1 (centres unmarked) | 1.08
Cn1cccc1Cc1nnc(SCC(=O)NC2CCCC2)n1-c1ccc(F)cc1 | -19
COC(=O)C1CN(C(=O)C(C)Oc2cccc(C)c2C)c2ccccc2O1 (centres unmarked) | -8.63
O=C(COc1ccc(S(=O)(=O)N2CCOCC2)cc1)N1CCc2ccccc2C1 | -55.9
CC1CN(C)C(C)CC1OC(=O)C(c1ccccc1)c1ccccc1 (centres unmarked) | -73.7
COc1ccc(OC)c(C(O)c2coc3ccc(O)c(CN(C)C)c23)c1 (centres unmarked) | -17
CCc1ccc(NC(=S)NC2CC3CCC(C2)N3Cc2ccco2)cc1 (centres unmarked) | -45.5
COc1ccc(C(=O)NCc2nnc(SCC(=O)N3CCOCC3)o2)cc1OC | 13.7
CC1C(=O)N2CCCc3cc(S(=O)(=O)N4CCN(c5ccccc5F)CC4)cc1c32 (centres unmarked) | -8.8
CCCCN(C)C(=O)c1cn(CC)c2ccc(S(=O)(=O)N(C)C)cc2c1=O | 8.08
CCn1cnc2cc(NCc3ccccc3Cl)ccc21 | -52.1
CCOc1ccc(OCCC(=O)N(CC)CC(=O)NCc2ccc(Cl)cc2)cc1 | -60.5
COc1ccc(N2C(=O)/C(=C\c3ccco3)N=C2SCC(=O)NC(C)C)cc1Cl | 4.42
CCCc1ccc(C2=Nn3c(nnc3C(C)C)SC2)cc1 | -6.25
COc1ccc(C(=O)c2c3ccccc3[n+]([O-])n2CCC(N)=O)cc1 | 13.1
CCN1CCN(C(=O)c2ccc(Cl)c(S(=O)(=O)N3CCOCC3)c2)CC1 | -0.549
Cn1c(=O)[nH]c2ccc([N+](=O)[O-])nc21 | 9.62
CCCCC(=Nc1ccccc1OC)C1=C(O)CC(c2ccccc2)CC1=O (centres unmarked) | 3.11
Cl.Clc1ccc(OCCCCN2CCc3ccccc3C2)cc1 | -68.1

Compound | hERG current change (%, negative = inhibition) at 10uM [%]
CCN1CCN(c2cc(C)c3cc(NC(=O)c4ccc(OC)c(OC)c4)ccc3n2)CC1 | -46
CC1(C)CC2CC(C)(CN2C(=O)COC(=O)Cn2[nH]c(=O)c3ccccc3c2=O)C1 (centres unmarked) | 2.26
Cc1ccccc1CC1(CO)CCCN(C(=O)c2ccccc2N(C)C)C1 (centres unmarked) | -1.63
CC(C)(O)C#Cc1ccc(CN2CCN(CCc3ccccc3)C(CCO)C2)s1 (centres unmarked) | -30.7
Cc1ccc(S(=O)(=O)N2CCN(S(=O)(=O)c3ccc(C)cc3)C2)cc1 | -24.9
CN(c1ccccc1)c1nc(N)c([N+](=O)[O-])c(Nc2cccc(F)c2)n1 | 24
Cn1cnnc1SCCNS(=O)(=O)c1ccccc1 | 10.8
Cn1c(=O)[nH]c(=O)c2c1nc(Br)n2CCCSc1nc2ccccc2o1 | -66.8
CC1CCCN(CC(=O)Nc2ccc(S(=O)(=O)N3CCCCCC3)cc2)C1 (centres unmarked) | -66.8
O=c1c2ccccc2nc(N2CCCC2)n1-c1ccc(Cl)cc1 | -3.18
CCOC(=O)/C=C1\SCC(=O)N1CC(=O)NC(C)C | 21.2
COc1ccc(-c2nn(-c3ccccc3)cc2C(=O)NCCCn2ccnc2)cc1 | -39.4
C/C(=N\NC(=O)c1ccc(NS(=O)(=O)c2cccs2)cc1)c1ccc(O)cc1O | -0.956
NNc1nc2c(Cl)ccc(Cl)c2s1 | 18.6
Cc1c(C(=O)N2CCC(C)CC2)cccc1[N+](=O)[O-] | 26.1
O=C(c1ccc(NC(=O)C2(c3ccccc3)CCOCC2)cc1)N1CCOCC1 | 9.8
CC(C)NCCCCOc1cccc(Br)c1.O=C(O)C(=O)O | -25.8
CCOCCCn1c(=O)c(NC(=O)c2ccc(OCC)cc2)c2n(c1=S)CCCCC2 | -27.8
COc1ccc(S(=O)(=O)N2CCN(C3CCCC(C)C3)CC2)cc1.O=C(O)C(=O)O (centres unmarked) | -16.7
COc1cccc(N2CCN(C(=O)CCSCc3ccccc3F)CC2)c1 | -57.9
